This is one part of the list. The true hit rate is not given.
Target: furin, P09958
Assay: furin cleavage Z-score vs untreated control; higher = more cleavage, active = 3.5 or more, inactive = 1 or less, 8 variable residues between constant flanks
In short: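 Purified furin cleaved 8-mer peptides that were fused to a cDNA oligonucleotide and held on magnetic beads by their N-terminus. Each 0.01 ml reaction used a 1:10 enzyme:substrate ratio in 50 mM HEPES pH 7.5 with CaCl2 and NaCl and ran 7.5, 15 or 30 min. Released DNA was adapter-tagged by PCR and sequenced, and read counts gave abundance. The cleavage Z-score came from log counts against furin-free reactions, lowess-adjusted and scaled by median absolute deviation.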

Sequence of furin, P09958 (P09958 whole entry): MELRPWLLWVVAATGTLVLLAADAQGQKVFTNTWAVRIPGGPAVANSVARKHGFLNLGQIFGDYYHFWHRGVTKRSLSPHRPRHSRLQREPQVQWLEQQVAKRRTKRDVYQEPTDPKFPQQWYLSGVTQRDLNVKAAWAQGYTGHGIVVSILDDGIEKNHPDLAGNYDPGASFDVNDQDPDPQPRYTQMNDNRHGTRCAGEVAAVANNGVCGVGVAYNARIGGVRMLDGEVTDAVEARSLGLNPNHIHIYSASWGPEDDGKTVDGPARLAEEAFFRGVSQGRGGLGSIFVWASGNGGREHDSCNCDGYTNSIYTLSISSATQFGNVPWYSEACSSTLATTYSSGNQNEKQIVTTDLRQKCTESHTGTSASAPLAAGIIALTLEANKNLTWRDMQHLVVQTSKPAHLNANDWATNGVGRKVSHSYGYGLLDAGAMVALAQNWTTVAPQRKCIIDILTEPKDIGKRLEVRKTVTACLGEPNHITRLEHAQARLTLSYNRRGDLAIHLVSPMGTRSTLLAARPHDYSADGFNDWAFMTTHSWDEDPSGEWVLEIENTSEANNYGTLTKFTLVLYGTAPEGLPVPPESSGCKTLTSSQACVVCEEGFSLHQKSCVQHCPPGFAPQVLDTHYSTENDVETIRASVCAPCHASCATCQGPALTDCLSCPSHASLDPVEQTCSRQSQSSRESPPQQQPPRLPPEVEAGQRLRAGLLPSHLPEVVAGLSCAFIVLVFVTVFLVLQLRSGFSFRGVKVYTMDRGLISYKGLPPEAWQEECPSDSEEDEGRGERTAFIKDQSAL

Sequence | furin cleavage Z-score (7.5 min) | furin cleavage Z-score (15 min) | furin cleavage Z-score (30 min)
CAHAPTGSGKAGNASASA [HC775] | 0.395 (inactive) | -1.05 (inactive) | -0.0524 (inactive)
CAMEGCSQHLAGNASASA [HC1716] | 1.23 | 0.47 (inactive) | 0.552 (inactive)
CAAEMEECSQAGNASASA [HC1783] | -0.835 (inactive) | 2.03 | -0.939 (inactive)
CASTPCSSHLAGNASASA [HC2537] | -0.548 (inactive) | -0.18 (inactive) | 0.0993 (inactive)
CAEVVTSTFVAGNASASA [HC2227] | 0.885 (inactive) | 0.0423 (inactive) | 0.809 (inactive)
CASRPSWGPTAGNASASA [HC212] | -1.22 (inactive) | 0.133 (inactive) | -0.131 (inactive)
CAEVAERKREAGNASASA [FS-1195] | -1.19 (inactive) | 1.03 | 0.657 (inactive)
CAPSRRRKREAGNASASA [FS-1385] | 13.2 (active) | 15 (active) | 9.92 (active)
CAIPKARRPEAGNASASA [HC193] | -0.401 (inactive) | -0.306 (inactive) | -0.34 (inactive)
CAYRFVAPGEAGNASASA [HC910] | -0.691 (inactive) | -0.942 (inactive) | -0.913 (inactive)
CAPTRRRWREAGNASASA [FS-1386] | 5.77 (active) | 5.98 (active) | 7.12 (active)
CAPSPEFFTEAGNASASA [HC1219] | -1.44 (inactive) | -0.301 (inactive) | -0.0659 (inactive)
CAYRTRRKREAGNASASA [FS-637] | 9.23 (active) | 8.28 (active) | 6.71 (active)
CAEAEVPCHRAGNASASA [HC2443] | 1.31 | 1.69 | -0.0334 (inactive)
CAPLEVVTSTAGNASASA [HC2279] | 0.247 (inactive) | 0.62 (inactive) | 0.87 (inactive)
CAKPAIIPDRAGNASASA [HC1006] | -0.622 (inactive) | 0.0184 (inactive) | -0.00549 (inactive)
CAGAVQNEITAGNASASA [HC975] | -1.74 (inactive) | -0.537 (inactive) | -1.39 (inactive)
CAGCPPDSDAAGNASASA [HC1348] | 0.143 (inactive) | -0.261 (inactive) | -1.34 (inactive)
CARQRRSSGHAGNASASA [FS-3164] | 6.61 (active) | 6.83 (active) | 6.04 (active)
CARQRRPWEPAGNASASA [FS-2366] | -0.356 (inactive) | -0.595 (inactive) | -1.76 (inactive)
CARQRRVAGLAGNASASA [FS-2767] | -1.21 (inactive) | -0.684 (inactive) | 1.04
CARQRRHPELAGNASASA [FS-2763] | 2.08 | 1.42 | 4.23 (active)
CARQRRSHVLAGNASASA [FS-2766] | 2.3 | 4.17 (active) | 4.75 (active)
CASRSLTPCTAGNASASA [HC719] | -0.572 (inactive) | -2.71 (inactive) | 0.443 (inactive)
CANYATGNLPAGNASASA [HC242] | -0.747 (inactive) | 0.727 (inactive) | -1.07 (inactive)
CAKRRRGRKSAGNASASA [FS-679] | 0.804 (inactive) | 2.45 | 1.45
CAFRRRGRRSAGNASASA [FS-1325] | 7.29 (active) | 7.04 (active) | 5.71 (active)
CAYHFRGRRSAGNASASA [FS-1438] | 8.22 (active) | 8.64 (active) | 7.23 (active)

Source: the supplement of paper PMC3545927
